Laboratory results from publication PMC5540273 (PLoS ONE, 2017).

What was measured:
Settings in all cases: concentration: 1 μM, replicates: in singlicate; n = 1
[1] = test system: T1, FAK
T1 construct: gene PTK2

[2] = test system: FER
[3] = test system: FES
[4] = test system: FGFR1
[5] = test system: FGFR2
[6] = test system: FGFR3
[7] = test system: FGFR4
[8] = test system: FGR
[9] = test system: FLT1
[10] = test system: FLT3-autoinhibited
[11] = test system: FLT3
[12] = test system: FLT4
[13] = test system: FRK
[14] = test system: FYN
[15] = test system: GAK
[16] = test system: T2, GCN2(Kin.Dom.2,S808G)
T2 construct: gene EIF2AK4

[17] = test system: GRK1
[18] = test system: T3, GRK2
T3 construct: gene ADRBK1

[19] = test system: T4, GRK3
T4 construct: gene ADRBK2

[20] = test system: GRK4
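Also: KINOMEscan kinase panel screen.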

SMILES	%Inh [1]	%Inh [2]	%Inh [3]	%Inh [4]	%Inh [5]	%Inh [6]	%Inh [7]	%Inh [8]	%Inh [9]	%Inh [10]	%Inh [11]	%Inh [12]	%Inh [13]	%Inh [14]	%Inh [15]	%Inh [16]	%Inh [17]	%Inh [18]	%Inh [19]	%Inh [20]
Fc1cc(Cl)ccc1Nc1ccnc2cc(-c3ccc(CN4CCCCC4)o3)ccc12 [GW560116]	0%	5%	0%	0%	0%	0%	0%	31%	15%	0%	0%	0%	4%	18%	35%	0%	0%	0%	18%	0%
Cc1ccccc1-n1cnc2c(N)ncnc21 [SKF-97510]	0%	4%	0%	0%	0%	0%	0%	0%	0%	0%	0%	0%	0%	8%	0%	0%	0%	0%	0%	0%
Cc1cc(N2Cc3ccccc3C2)nc(Nc2ccc(S(=O)(=O)N3CCOCC3)cc2)n1.Cl [GSK1669917]	0%	25%	9%	0%	11%	15%	1%	0%	9%	0%	0%	3%	11%	0%	0%	0%	0%	0%	0%	0%
Cl.NC(=O)c1cccc(Nc2nccc(Nc3ccc(Oc4cccc(Cl)c4)c(Cl)c3)n2)c1 [GW659008]	0%	9%	0%	18%	0%	0%	0%	52%	36%	0%	54%	0%	24%	59%	43%	11%	0%	0%	18%	15%
COc1ccc(Nc2nccc(NCCNC(=O)Nc3ccccc3F)n2)cc1 [GSK1379901]	0%	35%	26%	0%	44%	6%	10%	36%	32%	0%	0%	6%	13%	0%	0%	2%	0%	0%	26%	0%
CC(C)(C)c1ccc(C(=O)Nc2cn3cc(-c4cccnc4)ccc3n2)cc1	12%	0%	29%	27%	21%	16%	0%	19%	22%	0%	65%	16%	23%	0%	18%	21%	41%	0%	0%	0%
Cn1cncc1-c1ccc2ncnc(Nc3ccc(OCc4ccccc4)cc3)c2c1 [GW320571]	0%	25%	0%	2%	13%	31%	14%	15%	27%	0%	62%	6%	8%	12%	0%	0%	8%	7%	0%	0%
